Reference: publication PMC4336329 (PLoS ONE, 2015)
The campaign covered roughly 310,000 compounds. About 14,000 (4.5%) showed an effect of 50% or more. Effects have a minus sign here. Many of the other results were omitted from the sample, so strong results are more common in it than they were.

target: human ether-à-go-go-related gene (hERG) potassium channel (human, UniProt Q12809); test: primary screen, population patch clamp on CHO cells stably expressing hERG; higher = less effect of the substance
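Also: peak tail current of the secondary pulse compared with the same well before compound.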

Chain of human ether-à-go-go-related gene (hERG) potassium channel (Q12809 whole entry, looked up): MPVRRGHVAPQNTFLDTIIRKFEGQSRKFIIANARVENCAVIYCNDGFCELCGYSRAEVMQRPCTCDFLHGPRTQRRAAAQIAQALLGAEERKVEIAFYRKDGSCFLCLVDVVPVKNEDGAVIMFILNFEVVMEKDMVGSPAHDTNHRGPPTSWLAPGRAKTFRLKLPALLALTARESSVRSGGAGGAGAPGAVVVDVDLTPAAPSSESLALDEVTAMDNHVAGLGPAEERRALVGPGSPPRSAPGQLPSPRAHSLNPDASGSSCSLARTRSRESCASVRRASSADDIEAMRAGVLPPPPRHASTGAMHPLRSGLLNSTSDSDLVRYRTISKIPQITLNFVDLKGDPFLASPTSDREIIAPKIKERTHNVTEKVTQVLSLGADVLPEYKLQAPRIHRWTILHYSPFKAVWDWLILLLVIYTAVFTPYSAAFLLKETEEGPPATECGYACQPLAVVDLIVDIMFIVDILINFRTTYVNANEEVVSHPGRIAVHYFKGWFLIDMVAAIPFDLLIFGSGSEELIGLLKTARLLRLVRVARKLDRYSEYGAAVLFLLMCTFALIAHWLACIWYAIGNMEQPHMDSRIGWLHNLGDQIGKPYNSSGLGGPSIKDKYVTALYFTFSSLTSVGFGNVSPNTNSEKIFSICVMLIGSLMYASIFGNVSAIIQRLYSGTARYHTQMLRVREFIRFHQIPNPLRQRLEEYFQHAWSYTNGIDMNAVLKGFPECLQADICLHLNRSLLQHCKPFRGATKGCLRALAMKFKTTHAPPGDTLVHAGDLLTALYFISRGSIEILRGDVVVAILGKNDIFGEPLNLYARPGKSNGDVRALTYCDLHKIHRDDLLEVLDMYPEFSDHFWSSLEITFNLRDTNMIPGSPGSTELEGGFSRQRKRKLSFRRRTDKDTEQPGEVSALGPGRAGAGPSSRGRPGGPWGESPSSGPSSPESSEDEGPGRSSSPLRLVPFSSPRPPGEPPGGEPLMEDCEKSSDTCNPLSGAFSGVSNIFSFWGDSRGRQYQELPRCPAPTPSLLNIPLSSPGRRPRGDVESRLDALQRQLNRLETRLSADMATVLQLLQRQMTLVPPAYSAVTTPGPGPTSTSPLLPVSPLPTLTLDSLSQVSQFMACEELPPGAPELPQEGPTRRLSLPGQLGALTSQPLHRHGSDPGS

Going from `CCc1ccccc1NC(=O)Cn1nc(C(F)(F)F)c2c1CCC2` to `COc1ccc2cc(CN(C(=O)Nc3ccccc3OC)C3CCCC3)c(=O)[nH]c2c1`, the “hERG current change (%, negative = inhibition) at 10uM” value falls from 7.74% to -46.9%.

Compared with `CN=c1scc(C)n1/N=C/c1cc(Br)c(O)c(OC)c1`, `COc1cc2c(cc1OC)CN(C(=O)c1cccc(S(=O)(=O)N(C)C)c1)CC2` is lower in “hERG current change (%, negative = inhibition) at 10uM” value: 15.8% for the first, 6.05% for the second.

Going from `C=C(C)c1cccc(C(C)(C)NC(=O)NCC2CCCO2)c1` (stereo not shown) to `CCOc1ccc(Cl)cc1S(=O)(=O)N1CCC(C(=O)NCC2CCCO2)CC1` (stereo not shown), the “hERG current change (%, negative = inhibition) at 10uM” value falls from 3.74% to -2.63%.

First: CC(C)c1nc(N2CCOCC2)c(C#N)c2c1COC(C)(C)C2
Second: Cc1cc(NC(=O)C23CCC(C)(C(=O)O2)C3(C)C)no1 (stereo not shown)
The “hERG current change (%, negative = inhibition) at 10uM” value of the first is lower: 9.56% for the first, 12% for the second.

Compared with `CCOc1ccc(-n2c(C)cc(/C=C3/C(=N)N4C(=NC3=O)SN=C4S(C)(=O)=O)c2C)cc1`, `Cc1cc(/C=C2/C(=N)N3C(=NC2=O)SN=C3S(C)(=O)=O)c(C)n1-c1ccc(F)cc1` is higher in “hERG current change (%, negative = inhibition) at 10uM” value: -53.4% for the first, 47.6% for the second.

Compared with `Cc1cc(/C=C2/C(=N)N3C(=NC2=O)SN=C3S(C)(=O)=O)c(C)n1-c1ccccc1`, `COc1cc2c(cc1OC)C(c1ccccc1)N(C(=O)c1cccc(S(C)(=O)=O)c1)CC2` (stereo not shown) is lower in “hERG current change (%, negative = inhibition) at 10uM” value: 0.917% for the first, -24% for the second.

Going from `CCOc1ccccc1OCCC(=O)OCC(=O)c1ccc[nH]1` to `CCOc1ccc(CCNC(=O)Cn2cccc2C(=O)c2ccccc2)cc1OCC`, the “hERG current change (%, negative = inhibition) at 10uM” value rises from -16.2% to -2.85%.

Compared with `COc1cc2cc(CN(Cc3cccnc3)C(=O)Nc3ccccc3)c(=O)[nH]c2cc1OC`, `COc1ccc2[nH]c(=O)c(CN(Cc3cccnc3)C(=O)Nc3ccccc3)cc2c1` is lower in “hERG current change (%, negative = inhibition) at 10uM” value: -21.8% for the first, -54.6% for the second.

Compared with `COc1ccc2[nH]c(=O)c(CN(CCCN(C)C)C(=O)Nc3ccc(F)cc3)cc2c1`, `COc1ccc(NC(=O)N(CCCN(C)C)Cc2cc3cc(OC)ccc3[nH]c2=O)cc1` is higher in “hERG current change (%, negative = inhibition) at 10uM” value: -65.7% for the first, -38.5% for the second.

Going from `COc1ccc2[nH]c(=O)c(CN(CCCN(C)C)C(=O)Nc3ccccc3)cc2c1` to `CCN(CC)CCCN(Cc1cc2cc(OC)ccc2[nH]c1=O)C(=O)Nc1ccccc1`, the “hERG current change (%, negative = inhibition) at 10uM” value falls from -29.2% to -55.3%.

Compared with `COc1ccc(NC(=O)N(Cc2cc3cc(OC)ccc3[nH]c2=O)CC2CCCO2)cc1` (stereo not shown), `COc1ccc2[nH]c(=O)c(CN(CC3CCCO3)C(=O)Nc3ccccc3)cc2c1` (stereo not shown) is higher in “hERG current change (%, negative = inhibition) at 10uM” value: -31.6% for the first, -2.72% for the second.

Compared with `CCN(CC)CCCN(Cc1cc2cc(OC)ccc2[nH]c1=O)C(=O)Nc1ccc(F)cc1`, `CCN(CC)CCCN(Cc1cc2cc3c(cc2[nH]c1=O)OCCO3)C(=O)Nc1ccc(F)cc1` is higher in “hERG current change (%, negative = inhibition) at 10uM” value: -69.9% for the first, -61.6% for the second.

First: CCN(CC)CCCN(Cc1cc2cc(OC)c(OC)cc2[nH]c1=O)C(=O)Nc1ccccc1
Second: CCN(CC)CCCN(Cc1cc2cc3c(cc2[nH]c1=O)OCCO3)C(=O)Nc1ccccc1
The “hERG current change (%, negative = inhibition) at 10uM” value of the first is higher: -13.8% for the first, -41.7% for the second.

First: CCOc1ccc2[nH]c(=O)c(CN(Cc3cccnc3)C(=O)Nc3ccccc3OC)cc2c1
Second: COc1ccc2cc(CN(C(=O)Nc3ccccc3)C3CCCC3)c(=O)[nH]c2c1
The “hERG current change (%, negative = inhibition) at 10uM” value of the first is higher: -6.63% for the first, -60.5% for the second.

Compared with `CCN(CC)CCCN(Cc1cc2cc3c(cc2[nH]c1=O)OCO3)C(=S)Nc1ccc(OC)cc1`, `CCN(CC)CCCN(Cc1cc2cc3c(cc2[nH]c1=O)OCO3)C(=S)Nc1ccccc1` is higher in “hERG current change (%, negative = inhibition) at 10uM” value: -46.8% for the first, -45.9% for the second.

First: COC(=O)c1cscc1NC(C)=O
Second: COC(=O)c1cccc(S(=O)(=O)N2CCC(C)CC2)c1
The “hERG current change (%, negative = inhibition) at 10uM” value of the first is higher: 20.7% for the first, -4.23% for the second.

Going from `O=C(O)CCc1n[nH]c(=S)[nH]c1=O` to `CSCCC(NC(=O)COc1ccccc1)C(=O)Nc1ccc(C)cc1` (stereo not shown), the “hERG current change (%, negative = inhibition) at 10uM” value falls from 5.81% to -3.07%.

Compared with `Cc1ccc(C)c(C(=O)C(C)OC(=O)CN2C(=O)NC3(CC(C)CC(C)(C)C3)C2=O)c1` (stereo not shown), `COc1ccc(NC(=O)CSc2nc3c([nH]c4ccccc43)c(=O)n2C)c(OC)c1` is lower in “hERG current change (%, negative = inhibition) at 10uM” value: 23.2% for the first, 19% for the second.

Compared with `CC(=Nc1ccccc1)c1sc2ccccc2c1O`, `CC(=O)c1c(C(C)=O)c(C)n(C(c2ccccc2)c2ccccc2)c1C` is higher in “hERG current change (%, negative = inhibition) at 10uM” value: -10.8% for the first, -9.83% for the second.

Compared with `ON1C(c2ccc(Cl)cc2Cl)N(O)[C@H]2CCCC[C@H]21` (stereo partly shown), `COc1cc2cc(CN(C(=O)Nc3ccccc3)C3CCCC3)c(=O)[nH]c2cc1OC` is lower in “hERG current change (%, negative = inhibition) at 10uM” value: -1.85% for the first, -44.2% for the second.

First: O=C(COc1ccccc1)Nc1cc(S(=O)(=O)N2CCOCC2)ccc1N1CCCC1
Second: CCOC(=O)c1ccc(NC(=O)NCCN2CCCCC2)cc1
The “hERG current change (%, negative = inhibition) at 10uM” value of the first is higher: -8.47% for the first, -31.6% for the second.

Going from `Cc1cc2nc(C)n(CCCNC(=O)Nc3ccc(F)cc3)c2cc1C` to `Cc1cc2nc(C)n(CCCNC(=O)Nc3ccc(C#N)cc3)c2cc1C`, the “hERG current change (%, negative = inhibition) at 10uM” value rises from -49.9% to -34%.

Going from `CCOc1ccc(NC(=O)NCCCn2c(C)nc3cc(C)c(C)cc32)cc1` to `COc1ccc(C(C)n2c(C)c3c(C)nnc(C)c3c2C)cc1` (stereo not shown), the “hERG current change (%, negative = inhibition) at 10uM” value falls from -55.5% to -57.9%.

Compared with `COc1cccc(-c2nc(-c3ccccn3)no2)c1OC`, `COc1ccc(C(=O)C(Sc2nnc(C)c(=O)[nH]2)c2ccc(OC)cc2)cc1` (stereo not shown) is lower in “hERG current change (%, negative = inhibition) at 10uM” value: 0.968% for the first, -12.3% for the second.

Going from `Cc1noc(C)c1COc1ccc(C(=O)OCc2nnc(-c3ccc(Cl)cc3)o2)cc1` to `COc1ccc(-c2nnnn2C(C)C)cc1`, the “hERG current change (%, negative = inhibition) at 10uM” value falls from 10.1% to -0.893%.

Going from `CNC(=O)c1ccccc1S(=O)c1ccccc1C#N` (stereo not shown) to `N#C/C(=C\c1ccco1)C(=O)NCc1ccccc1`, the “hERG current change (%, negative = inhibition) at 10uM” value rises from 2.49% to 4.87%.

First: COc1cc2c(cc1OC)C(c1cccs1)N(C(=O)c1ccc(S(=O)(=O)N(C)C)cc1)CC2 (stereo not shown)
Second: COc1cc2c(cc1OC)C(c1cccs1)N(C(=O)c1cccc(S(=O)(=O)N(C)C)c1)CC2 (stereo not shown)
The “hERG current change (%, negative = inhibition) at 10uM” value of the first is lower: -72.6% for the first, -70.7% for the second.

Going from `COc1ccc(C(=O)N2CCc3cc(OC)c(OC)cc3C2c2ccc(OC)c(OC)c2)cc1OC` (stereo not shown) to `COc1ccc(C(=O)N2CCc3cc(OC)c(OC)cc3C2c2ccc(OC)c(OC)c2)cc1` (stereo not shown), the “hERG current change (%, negative = inhibition) at 10uM” value falls from 1.43% to -12%.

Compared with `Cc1nnc(C)c2c(C)n(C(c3ccccc3)c3ccccc3)c(C)c12`, `Cc1nnc(C)c2c(C)n(C(C)c3ccccc3)c(C)c12` (stereo not shown) is higher in “hERG current change (%, negative = inhibition) at 10uM” value: -71.4% for the first, -20.7% for the second.
